# Assay outcomes (PubChem BioAssay)
# Shown are actives, neighbours in structure and some others; about 9.3% of the full set was active somewhere.
# ELG1 genotox – genotoxicity induction in ELG1-luciferase HEK293T cells; HEK293T ELG1-luciferase reporter, luminescence, 16 h; Potency, µM (doses to about 46 µM), without a hit: at the highest dose activity change, positive = activation, most hits filed as activators; 330,000 compounds, 1.3% hits; further: % of control where 0% means no effect; nearly all actives have a fitted effect of over 60% in size
#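 Reporter readout depends on ELG1 protein level, which increases with genetic stress. After 16 hr compound exposure at 37 °C, luciferase activity was quantified using ONE-Glo.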
# Rab9 prom act – Rab9 promoter activation. Huh7 Rab9 promoter-luciferase reporter, luminescence, 24 h. 320,000 compounds, 2.8% hits. Potency, µM (top dose mostly 9.22 µM), for inactives: at the top dose activation, negative = inhibition, hits mostly activators; further: % of control where 0% means no effect; nearly all actives have a fitted effect of over 60% in size
#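 Steps: seed 1500 Huh7 Rab9-luc cells per well, rest 2 h at 37 °C; add compound in DMSO; incubate 24 h; add luciferase reagent, 10 min ambient; read luminescence.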
# SMN2 splice enh – increases expression of the SMN2 splice variant; HEK293 SMN2-luciferase splicing reporter, luminescence, 30-36 h; Potency, µM (series often up to 46.1 µM), without a hit: top-dose activity change, positive = activation, hits mostly activators; 210,000 compounds, 2.8% hits; AID 1458; further: % of control where 0% means no effect; nearly all actives have a fitted effect of over 55% in size
#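 HEK293 cells carry an SMN2 […]–luciferase reporter in which exon 7 inclusion puts luciferase in frame. Cells were plated 10-12 h before compound addition, then incubated 30-36 h at 37C. ONE-Glo luminescence was read; sodium butyrate at 4.5 mM final served as control.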
# ELG1 DNA repair – ELG1-dependent DNA repair inhibition; AID 504467; 330,000 compounds, 2.3% hits; HEK293T ELG1-luciferase reporter, luminescence, 16 h; DNA damage induced by 5-fluorouridine; Potency, µM (highest dose often 46.1 µM), inactives show at the highest dose activity change, negative = inhibition, usual class: inhibitors; further: on the % scale 0 is the no-effect control and ±100 the full control effect; nearly all actives have a fitted effect of over 55% in size
#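 In this reporter screen, reduction of luminescence relative to DMSO vehicle indicated activity. Compounds and 5-fluorouridine were added together to 2,000 cells per well, incubated for 16 hr at 37 °C, then developed with ONE-Glo.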
# FLuc modulator – counter-screen for miR-21 project: firefly luciferase inhibitors or activators. P08659. AID 588342. 360,000 compounds, 6.9% hits. purified FLuc, Km substrates, luminescence inhibition. Potency, µM (highest dose often 57.5 µM), without a hit: at the top dose activity change, negative = inhibition, most hits filed as inhibitors;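 further: plate controls were vehicle for no effect and reference inhibitor for full effect; nearly all actives have a fitted effect of over 55% in size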
# Target sequence (P08659 whole entry, looked up): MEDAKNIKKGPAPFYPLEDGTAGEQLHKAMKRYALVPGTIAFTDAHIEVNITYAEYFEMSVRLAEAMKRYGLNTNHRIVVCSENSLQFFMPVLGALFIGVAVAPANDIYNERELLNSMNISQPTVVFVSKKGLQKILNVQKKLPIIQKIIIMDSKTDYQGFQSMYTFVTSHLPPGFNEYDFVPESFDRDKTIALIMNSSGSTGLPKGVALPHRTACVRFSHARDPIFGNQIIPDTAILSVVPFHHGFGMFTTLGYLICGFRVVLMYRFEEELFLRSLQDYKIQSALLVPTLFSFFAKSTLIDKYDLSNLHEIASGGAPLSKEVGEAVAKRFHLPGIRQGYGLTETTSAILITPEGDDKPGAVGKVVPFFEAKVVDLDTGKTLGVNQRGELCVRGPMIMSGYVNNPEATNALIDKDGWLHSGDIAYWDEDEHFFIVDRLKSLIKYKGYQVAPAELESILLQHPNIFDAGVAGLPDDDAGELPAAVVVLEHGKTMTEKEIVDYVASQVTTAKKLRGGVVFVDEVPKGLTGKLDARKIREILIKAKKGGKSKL
#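 Purified P. pyralis luciferase (10nM final) with 10uM D-luciferin and 10uM ATP (Km levels) in 50mM Tris acetate pH 7.5, 10mM Mg acetate, 0.01% Tween-20, 0.05% BSA; qHTS 6-point titration, ~60 µM downward; luminescence read.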
# NPC1 promoter act – activates the NPC1 promoter | Huh7 NPC1 promoter luciferase reporter, 24 h | Potency, µM (top dose mostly 9.22 µM), without a hit: top-dose activation, usual class: activators | 320,000 compounds, 2.4% hits | AID 485313; further: % of control where 0% means no effect; nearly all actives have a fitted effect of over 60% in size
#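 Readout is luciferase luminescence, reflecting NPC1 promoter activation in stably transfected Huh7 cells after 24 h compound exposure at 37 °C in reduced-serum medium with 10% FBS.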
# * = called active by the depositor; ? = inconclusive; · = no result given; [ ] = another dose, or the depositor's remark. The call rests on the fitted dose curve; in most records, active means well fitted curve in the direction sought with a large enough effect; inconclusive means small, poorly fitted or top-dose-only effect, or another doubt; inactive means no such curve, though single readings can be large; an effect the other way counts as inactive or inconclusive. Potency means the concentration at half of the fitted maximal effect.
SMILES,ELG1 genotox,Rab9 prom act,SMN2 splice enh,ELG1 DNA repair,FLuc modulator,NPC1 promoter act
Cc1ccc(/C=C2\SC(=S)N(/N=C/c3cc([N+](=O)[O-])ccc3O)C2=O)o1,-4.4%,-6.0%,·,-19.5%,23.9µM*,-1.1%
O=c1cc(O)c(-c2ccc(Cl)cc2)c(Cl)[nH]1,3.8%,-1.3%,·,19.1%,-0.8%,-1.2%
Oc1ccccc1-c1cc(-c2ccc(F)cc2)n[nH]1,5.8µM*,6.9%,·,?,3.38µM*,?
O=S(=O)(/N=C(/Nc1nccs1)c1ccc(F)cc1)c1ccccc1,-0.1%,·,·,-7.9%,·,·
CCN(CC)CCNC(=O)CSc1nc2nc(C)c(Cc3ccccc3)c(C)n2n1,·,·,5.1%,·,-0.9%,·
Oc1c(/C=N/Nc2cccc3cccnc23)ccc2ccccc12,?,3.16µM*,11.2µM*,?,?,?
Cc1nnsc1-c1onc(C)c1C(=O)Nc1cc(Cl)cc(Cl)c1,-18.9%,-4.3%,·,16.4µM*,-0.2%,-2.5%
COc1ccccc1/C=C/C(=O)NCc1ccccn1,-1.0%,6.6%,-11.8%,12.4%,-8.6%,2.2%
O=[N+]([O-])c1cccc(S(=O)(=O)Nc2cccc(-c3ccc(N4CCOCC4)nn3)c2)c1,?,?,·,?,2.13µM*,25.1%
COc1cccc(S(=O)(=O)NCc2ccc(C(=O)Nc3cccc(Cl)c3)cc2)c1,-24.1%,-3.2%,-56.8%,18.4µM*,-0.4%,-0.4%
COc1ccc(-c2cc(-c3ccccc3)nc(-c3ccc4c(c3)NC(=O)CO4)c2)cc1,-2.8%,1.3%,6.7%,23.1µM*,-15.8%,-2.2%
O=C(Nc1cnc2ccccc2c1)c1ccncc1,2.31µM*,3.16µM*,21.5%,?,12µM*,1.78µM*
Cn1nnnc1Sc1ncnc2scc(-c3cc4ccccc4o3)c12,-9.1%,-14.7%,·,20.6µM*,-2.7%,-7.8%
C=CCn1c(-c2ccccc2)c[nH]c1=S,13µM*,28.0%,-2.2%,?,26.9µM*,24.3%
Cc1c2c(=O)n(-c3nc4ccccc4s3)nc-2cc(O)n1Cc1ccccc1,-0.5%,-15.7%,·,?,6.75µM*,-4.9%
COCCCNC(=S)N1CCC(NC(=O)Nc2ccc(C)cc2)CC1,0.7%,0.1%,-3.8%,-5.5%,-0.8%,-2.3%
Cc1nc(N)sc1C(=O)N/N=C/c1ccc([N+](=O)[O-])cc1,12.3%,-0.1%,·,-7.0%,-1.0%,?
CC1CCc2c(sc3ncnc(NCCN4CCOCC4)c23)C1 (stereo unspecified),3.8%,-2.3%,·,-3.3%,-9.7%,-4.9%
COc1cc(C(=O)Nc2nc3ccc(S(C)(=O)=O)cc3s2)cc(OC)c1C,-1.9%,0.8%,·,?,-9.8%,-0.2%
COc1cc(N/N=C(\C)c2ccc(O)c(C)c2)nc(-c2ccccc2)n1,-7.2%,-12.1%,·,-17.0%,15.1µM*,-5.7%
Cn1c(SCc2ccccc2Cl)nc2ccccc21,5.8µM*,?,110.9%,?,6.01µM*,2.51µM*
CCN(Cc1ccncc1)C(=O)c1ccc2c(c1)S(=O)(=O)c1ccccc1C2=O,9.9%,-0.2%,9.8%,0.1%,1.9%,-5.2%
CC(SC#N)C(=O)C12CC3CC(CC(C3)C1)C2 (stereo unspecified),0.1%,-8.8%,-11.7%,?,-2.1%,-4.2%
CC(C)(CNC(=O)c1sc2cc(Cl)ccc2c1Cl)N1CCOCC1,16.4µM*,-3.9%,·,?,?,-0.1%
COc1ccccc1CNc1ccc(-c2nc(-c3ccco3)no2)cc1[N+](=O)[O-],·,·,·,·,-19.3%,·
SMILES,ELG1 genotox,Rab9 prom act,SMN2 splice enh,ELG1 DNA repair,FLuc modulator,NPC1 promoter act
O=C(/C=C\Nc1ccc2c(c1)OCO2)c1cccs1,1.03µM*,0.562µM*,·,?,0.12µM*,1.41µM*
Cc1nnc(-c2ccccc2)[nH]c1=O,1.7%,-0.8%,12.2%,2.1%,-5.2%,-1.5%
Cc1nnc(NC(=O)CSc2nc3c([nH]c4ccccc43)c(=O)n2-c2ccc(Cl)cc2)s1,·,·,·,·,1.3%,·
O=C(O)c1cc(NN=C2CCN(Cc3ccccc3)CC2)ccc1Cl,?,2.82µM*,·,?,?,3.98µM*
COc1ccccc1NC(=O)Cn1c(=O)n(CCCCCC(=O)NCc2ccccc2)c(=O)c2sccc21,·,·,-5.0%,·,-2.9%,·
O=C(NCCCN1CCOCC1)c1cc(-c2ccc(O)cc2)on1,0.6%,-1.7%,-1.6%,?,-2.2%,1.8%
CCc1ccc(CNC(=O)c2c3c(nc4ccccc24)C(=O)N(C2CCCCC2)C3)cc1,·,·,·,·,-14.3%,·
CN(C)S(=O)(=O)n1cc(/C=C(\NC(=O)c2ccccc2F)C(=O)NCCCN2CCOCC2)c2ccccc21,-9.0%,2.2%,·,-22.2%,-0.5%,-2.1%
CCn1c(SCC(=O)Nc2ccccc2C(=O)OC)nnc1-c1ccc(N)cc1,0.1%,2.3%,-19.5%,?,2.6%,-0.2%
O=C(COC(=O)Cc1ccccc1F)Nc1ccc2c(c1)OCO2,-2.2%,0.5%,10.0%,3.1%,?,-2.5%
O=C(NCC1CCCO1)c1nn2c(C(F)(F)F)cc(-c3cc(Br)cs3)nc2c1Br (stereo unspecified),9.4%,-5.5%,·,12.1%,3.5%,-8.1%
O=C(Nc1cccc(O)c1)c1noc2c1CCCCC2,?,?,9.7%,?,0.953µM*,?
O=C(NCc1ccc(Cl)cc1)C1CCN(S(=O)(=O)c2ccc3c(c2)CCCN3C(=O)C2CCC2)CC1,·,·,·,·,-0.1%,·
CC1CC(C)CN(C(=O)C2CCN(S(=O)(=O)N3CCC4(CC3)OCCO4)CC2)C1 (stereo unspecified),-1.9%,-0.9%,·,9.4%,0.2%,-0.1%
O=C(N/N=C/c1ccccn1)c1cc(-c2ccccc2)nc2ccccc12,?,1.3%,·,24.6%,13.5µM*,-3.3%
Cc1ccc(C(=O)/C=C/C(=O)O)cc1,0.1%,0.6%,-22.8%,0.5%,?,3.7%
CSc1ccc(/C=C/C(=O)c2ccc(O)cc2)cc1,?,?,-3.0%,?,3.01µM*,23.9%
Cn1c(NCc2ccccc2F)nc2ccccc21,·,·,12.6µM*,·,16.9µM*,·
Nc1nc2c(s1)COc1ccccc1-2,10.2%,17.4%,·,?,?,13.4%
O=C(Nc1ccc2c(c1)OCCO2)c1c(F)c(F)c(F)c(F)c1F,0.9%,5.4%,-4.4%,-1.4%,1.5%,-0.8%
Cc1ccc(NC(=O)CSc2nc3ccc(Nc4nc(N5CCOCC5)nc(N5CCOCC5)n4)cc3s2)cc1,-4.8%,-4.5%,·,?,-0.1%,-18.5%
